# Laboratory results: the supplement of paper PMC10338343
# ± gives the standard deviation.
# System: MILI (PIWIL2) piRISC loaded with L1MC piRNA (26 nt)
# Test: pre-steady-state target cleavage rate (min^-1); guide: L1MC piRNA 5'p-UAACUAAAUACUAUGCAAGCUGUAGG; MIWI and MILI are mouse PIWI proteins and EfPiwi is from a freshwater sponge; tags in brackets are library labels; higher = faster piRNA-guided slicing of the target
# Details: auxiliary factor: none (no GTSF1)
# Method in brief: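 In Cleave-'n-Seq, a transcribed, DNA-blocked target RNA library (0.1 nM) was combined with 1 nM active affinity-purified piRISC bearing one synthetic guide, with or without 500 nM GTSF1 partner protein. Reactions ran in HEPES–potassium acetate buffer at 33 °C for 0–8 or 0–960 min. Uncleaved targets were sequenced and normalised to depth and to weakly complementary targets, three trials were pooled, and k3 was capped at 0.0001 min^-1. The pre-steady-state cleavage rate was obtained by fitting a burst-and-steady-state model.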
row,Sequence,pre-steady-state target cleavage rate
1,UCCUGGAUGUCGUUGCAUAGAUUUUAGUUA,0.00439 ± 0.0019
2,UCCUGGAUGUCGAACCAUAAUAUUUAGUUA,< 0.0001
3,UCCUGGAUGUCGAACGUAUCUAUUUAGUCA,< 0.0001
4,UCCUGGAUGUCGAACGUAUGAUUUUAGUUA,< 0.0001
